Assay outcomes (PubChem)
Hits are enriched below; roughly 5.2% of the tested compounds scored in any of these assays.
Tau fluor cs: counter-screen for tau fibril formation inhibitors; tau K18 P301L Alexa594 fluorescence, heparin fibrillization; Potency, µM (doses to about 57.7 µM), without a hit: top-dose activity change, negative = decrease; 0.93% of 280,000 active; also: potency is read from the fitted curve at half-maximal effect; nearly all actives have a fitted effect of over 55% in size
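Human K18 P301L tau (15 uM unlabeled plus 0.24 uM Alexa 594-labeled, final) in 100 mM sodium acetate pH 7 was mixed with compound and 20 uM heparin and incubated 6 hr at 37 C.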
FBPA coupling cs: counter-screen for Giardia aldolase inhibitors: coupling enzyme system | coupling enzyme system counterscreen, AmpLite Red fluorescence | activity change, negative = inhibition, % at 58.2 µM, hits read low | 0.67% of 290,000 active | AID 2472; in the data active = activity change below about -30%
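Activity here indicates interference with the coupling reaction, not aldolase inhibition. Compounds at 57.5 uM final met coupling enzymes for 10 min at RT; substrate and AmpLite Red detection followed, with a 525/598 nm fluorescence read after 20 min.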
Tau FP inhib: tau fibrillization inhibition (FP). P10636. K18 P301L tau heparin fibrillization, Alexa594 FP, 6 h. Potency, µM (doses to about 57.7 µM), without a hit: at the highest dose activity, negative = inhibition, hits mostly inhibitors. 0.39% of 280,000 active. AID 1468; also: potency is read from the fitted curve at half-maximal effect; nearly all actives have a fitted effect of over 55% in size
Target sequence (P10636 561-689 P618L limits assumed): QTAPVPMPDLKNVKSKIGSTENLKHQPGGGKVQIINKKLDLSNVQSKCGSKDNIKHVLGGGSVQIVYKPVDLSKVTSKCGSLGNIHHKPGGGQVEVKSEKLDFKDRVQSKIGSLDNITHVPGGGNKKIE
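Quantitative HTS format: compounds meet 15 uM recombinant K18 P301L tau and Alexa 594-tau tracer in 100 mM sodium acetate pH 7; 20 uM heparin triggers fibrillization at 37 C over 6 hr; FP gives the signal.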
Tau ThT inhib: tau fibrillization inhibition (ThT binding); Potency, µM (highest dose often 57.4 µM), without a hit: at the highest dose activity, negative = inhibition, most hits filed as inhibitors; recombinant tau K18 P301L (four-repeat tau fragment), heparin-induced fibrillization, ThT fluorescence; 2.1% of 270,000 active; P10636; AID 1460; also: potency is read from the fitted curve at half-maximal effect; nearly all actives have a fitted effect of over 55% in size
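Heparin-induced fibrillization of the P301L-mutant K18 repeat-domain fragment of human tau was followed by ThT binding in quantitative high-throughput format.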
Sfp PPTase inh: inhibitors of Bacillus subtilis Sfp phosphopantetheinyl transferase; Q9F4F7; Biochemical Sfp PPTase activity, qHTS; Potency, µM, inactives show largest response in the series, negative = inhibition, usual class: inhibitors; 3.5% of 310,000 active; AID 1490;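 also: the enzyme is Sfp with the accession as filed and its product quenches rhodamine fluorescence; potency is read from the fitted curve at half-maximal effect; 0% = enzyme reaction without inhibitor and -100% = no enzyme wells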
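Fluorescence-quenching assay with 15 nM Sfp, 5 uM rhodamine-CoA and 12.5 uM BHQ-2-labelled ybbR peptide in pH 7.6 Hepes/MgCl2 buffer. Enzyme was pre-incubated with compound for 15 min at room temperature. Rate was taken from the 30-min fluorescence change (525/598 nm).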
Active calls of the source: *; ? = inconclusive; / = no result given; ! = not active in a repeat; [ ] = dose if it differs, or a comment. Unless noted, calls follow the shape of the dose curve; as a rule, active = well fitted curve in the direction sought with a large enough effect; inconclusive = small, poorly fitted or top-dose-only effect, or another doubt; inactive = no such curve, though single readings can be large; an effect the other way counts as inactive or inconclusive. Unless noted, % is scaled to controls: 0 for no effect and ±100 for the full control effect.

SMILES | Tau fluor cs | FBPA coupling cs | Tau FP inhib | Tau ThT inhib | Sfp PPTase inh
O=C(c1cccnc1)N1CCN(Cc2cccc(F)c2)CC1 | -1% | -3 | -2% | -6% | 79µM*
Cc1ccc(CNC(=O)Cn2ccc3cc(S(=O)(=O)N4CCCC4)ccc32)o1 | / | 2 | / | / | 50µM*
CCn1c(SCC(=O)NCc2ccccc2)nc2c(c1=O)SC(C)C2 (centres undefined) | -16% | -7 | -11% | -16% | 18%
COc1ccc(Nc2nc(-c3ccccc3F)nc3ccccc23)cc1OC | 10µM*[quencher] | -1 | 15% | ? | -12%
O=C(Nc1ccccc1)Nc1nnc(CSCc2ccccc2Cl)s1 | ? | 2 | 10µM* | 21% | 6%
CCOc1ccc(S(=O)(=O)Nc2cc3c(C(=O)OCc4ccccc4)c(C)oc3c3ccccc23)cc1 | -27% | / | -11% | 3% | /
COc1ccccc1/C=C1\CCCC2=C1Nc1nnnn1C2c1ccccc1OC (centres undefined) | 15% | -6 | -2% | ? | 50µM*
CCOC(=O)c1cc(C#N)c(SCC(=O)O)[nH]c1=O | 0% | -1 | -4% | -4% | 50µM*
COc1ccc(COC[C@H](C)[C@H](O[Si](C)(C)C)[C@@H](C)[C@H]2OC(=O)[C@H]2C)cc1 | / | 1 | / | / | -6%
COc1cccc(N2CCN(C(=S)NCCc3ccccc3)CC2)c1 | -29% | -2 | 6% | ? | 12%
Cc1ccc(Cl)cc1N1CCN(C(=O)c2cc(S(=O)(=O)N3CCCCC3)cn2C)CC1 | -5% | / | -11% | -8% | /
Cc1ccc(S(=O)(=O)N2CCN(CCC#N)CC2)cc1 | -3% | 1 | 7% | 2% | 79µM*
O=C(Nc1cccc(Cl)c1)Nc1cc(S(=O)(=O)N2CCCCC2)ccc1Cl | ? | 1 | 11µM* | 15% | 27%
Cc1cccc(NC(=O)N2CC=C(c3c[nH]c4ccccc34)CC2)c1C | 25µM*[quencher] | / | 3% | ? | /
CCN(CC)c1ccc(NC(=O)COC(=O)COc2ccccc2[N+](=O)[O-])cc1 | -25% | 0 | 15% | -11% | -3%
O=c1cc(CN2CCN(c3ccc(O)cc3)CC2)nc2scc(-c3ccccc3)n12 | -7% | -9 | 6% | -12% | 56µM*
c1coc(CNc2nc(-c3ccncc3)cs2)c1 | -3% | 7 | 5% | -9% | 17%
CCCN(C(=O)Cn1nc(Cc2cccnc2)c2ccccc2c1=O)c1ccc(C(C)C)cc1 | -8% | / | 4% | -10% | /
Oc1ccc(/C=N/N2CCN(C3c4ccccc4-c4ccccc43)CC2)cc1 | ? | 15 | -9% | -7% | 12%
O=C(NCc1ccc(F)cc1)c1cc(-c2ccc(Cl)cc2)n[nH]1 | -20% | / | -16% | 10% | /
CCc1nc2oc3cc(OC)ccc3c(=O)c2c(=O)n1Cc1ccco1 | -3% | 4 | 2% | -15% | 35µM*
O=C(N/N=C/c1ccc(N2CCOCC2)c([N+](=O)[O-])c1)c1ccc(F)cc1 | -29% | 0 | 9% | 11µM* | 7%
O=C(CSc1cccc2cccnc12)N/N=C/c1ccc(F)cc1 | -21% | -28 | -16% | ? | 1%
O=[N+]([O-])c1cc(CN2CCN(c3cccc(C(F)(F)F)c3)CC2)c2cccnc2c1O | -16% | -14 | 1% | 16µM* | 10%
O=C(c1cnccn1)N1CCC2(CC1)CCN(C(c1ccccc1)c1ccccc1)CC2 | / | 2 | / | / | 3%
SMILES | Tau fluor cs | FBPA coupling cs | Tau FP inhib | Tau ThT inhib | Sfp PPTase inh
COc1ccc2c(c1)c1c(c(=O)n(Cc3ccccc3)c(=O)n1CC(=O)NCc1ccc(C)cc1)n2C | -10% | / | 1% | -3% | /
CCOC(=O)c1ccc(NC(=O)C(=O)NCCc2ccc(OC)cc2)cc1 | -11% | 1 | -10% | ? | 17%
NS(=O)(=O)c1ccc(NNC(=O)c2ccccc2)cc1 | 6% | -1 | 0% | / | ?
COc1ccc(/C(C)=N/NC(=S)NCCc2ccccc2)c(O)c1 | / | -1 | / | / | 2%
O=C(NC1CCCC1)C(c1ccncc1)N(Cc1cccs1)C(=O)c1csnn1 (centres undefined) | ? | -20 | ? | ? | 20µM*
Cc1ccccc1C(=O)Nc1nnc(S(=O)(=O)N2CCCCCC2)s1 | -29% | 2 | -6% | 14µM* | 21%
C=C1CC[C@H](O)C/C1=C/C=C1\CCC[C@]2(C)C([C@H](C)CC[C@@H](O)C(C)(C)O)CC[C@@H]12 (some centres undefined) | -9% | / | -9% | -7% | 28%
COc1ccc(C2=CC(c3sccc3C)n3nnnc3N2)cc1 (centres undefined) | -15% | -4 | -5% | -14% | 50µM*
COc1ccc(-c2[nH]c(-c3ccc(C)cc3)nc2SCC(=O)NCc2ccco2)cc1OC | ? | -1 | 11% | ? | 5%
CCCC[C@@H]1C[C@H]1C(NC(=O)c1cccnc1)c1ccc(-c2ccccc2)cc1 (some centres undefined) | -6% | 1 | -1% | -6% | 21%
COc1cc(CNCc2ccccn2)ccc1OCc1cccc(Cl)c1 | -9% | -1 | -3% | 2% | 79µM*
COc1ccc(N/C=C\C(=O)c2ccc3c(c2)OCO3)cc1OC | ? | 1 | 1% | 2.8µM* | -9%
CNC(=S)N(CCc1c(C)[nH]c2ccc(Cl)cc12)Cc1cccs1 | 16µM*[quencher] | 0 | ? | -12% | 15%
COc1ccccc1NC(=O)C1CCN(C(=O)c2sc3nc[nH]c(=O)c3c2C)CC1 | 5% | / | 6% | 9% | /
Cc1ccc2oc(=O)c3cnn(CC(=O)N4CCN(c5ccc(F)cc5)CC4)c3c2c1 | -16% | / | -14% | ? | /
NC(=O)CC(NC(=O)c1ccccc1)c1ccc(NCc2ccc(F)cc2)c([N+](=O)[O-])c1 (centres undefined) | -20% | 0 | 2% | 25µM* | -20%
CC(C)(C)c1cc(CN2CCCCC2)cc(C(C)(C)C)c1O | 0% | -56* | 1% | 2% | 35µM*
Cc1cc(NC(=O)CCN2CCC(C)CC2)ccc1Br | / | -1 | / | / | -2%
CCCCn1c(Oc2cccc(C(=O)OC)c2)nc2c1c(=O)n(C)c(=O)n2C | -6% | / | -9% | 5% | /
C=CCOC(=O)/C=C/C(=O)NC(N)=O | ? | -1 | 15%[11.6 µM] | / | 20µM*
COc1ccc(NC(=O)Cn2c(=O)n(CCCC(=O)NCCc3ccc(C)cc3)c(=O)c3ccccc32)cc1Cl | -25% | / | -4% | -5% | /
Cc1cccc2sc(NNC(=O)C3COc4ccccc4O3)nc12 (centres undefined) | -26% | 0 | -4% | ? | 32µM*
COc1ccccc1/C=C/C=c1\sc2nc(=O)c(Cc3ccccc3)nn2c1=O | ? | 6 | ? | / | 56µM*
CCc1nnc(NS(=O)(=O)c2ccc(NC(=S)NC(=O)/C=C/c3ccc(OC)cc3)cc2)s1 | -6% | 5 | 5% | -1% | 79µM*
CC(=O)Nc1ccc(-n2cc(-c3ccccc3)[nH]c2=S)cc1 | -13% | 0 | 0% | -17% | 40µM*
